Only some compounds are listed: those with a hit (about 0.84% of all), similar ones and a draw of the others.
G6PDH counter: L. mesenteroides G6PDH inhibition counter-screen; Purified L. mesenteroides G6PDH, diaphorase/resazurin coupled fluorescence, 45 min; inhibition, % at 5 µM; hit rate 0.12% among 200,000; AID 1020; in the data active = inhibition above about 50%
S1P3 antagonist: blocks the human S1P3 receptor. CHO S1P3 NFAT-BLA reporter, FRET fluorescence, antagonist mode. hit rate 0.27% among 170,000. Q99500. inhibition, % at 4.98 µM;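 active = inhibition above the plate cutoff, the mean inhibition of test wells on that plate plus 3 SD, cut at about 28% in these data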;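 also: cells challenged with S1P at its EC80 of 0.8 µM; blue over green emission ratio from cleaved BLA substrate after 4 h stimulation; 0% = S1P-stimulated wells and 100% = unstimulated DMSO-only wells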
p97 ATPase inh: inhibitors of human p97 ATPase; AID 1481; recombinant p97 ATPase, Kinase-Glo ATP luminescence, 3 h; P55072; hit rate 0.42% among 220,000; inhibition, % at 8 µM; in the data active = inhibition above about 15%;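 also: 0% = DMSO vehicle and 100% = wells lacking enzyme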
DTT redox prof: compounds producing H2O2 with reducing agent – biochemical, NIH compound library profiling, artefact control for MLSCN library redox annotation, primary screen; DTT-dependent redox cycling H2O2, phenol red/HRP absorbance; 100% = 100 µM peroxide control, 0% = buffer; hit rate 0.03% among 200,000; activation, % at 10 µM;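 active = activation of at least 50% relative to the plate's high and low controls in the primary single-dose screen; inactive = activation below 50%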;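 also: compound incubated with DTT at 0.8 mM final as the reducing agent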
Tb hexokinase: T. brucei hexokinase 1 inhibition; inhibition, % at 10 µM; hit rate 0.11% among 220,000; recombinant TbHK1, G6PDH-coupled NADH A340;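 active = inhibition of 50% or more in the single-dose primary screen; inactive = inhibition below 50%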
p97 confirm: confirmation of human p97 ATPase inhibitors | shares compounds with p97 ATPase inh | recombinant p97 ATPase, Kinase-Glo ATP luminescence | inhibition, % at 8 µM | hit rate 44% among 760 | AID 1517;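 active = percent inhibition of p97 ATPase above a set limit, the primary screen's mean plus 3 SD, cut at about 15% in these data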;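 also: 0% = DMSO wells and 100% = wells lacking p97 protein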
* hit, by the source's call; . = no result given.

SMILES	G6PDH counter	S1P3 antagonist	p97 ATPase inh	DTT redox prof	Tb hexokinase	p97 confirm
Nn1cnnc1N/N=C\c1ccc(-c2ccccc2[N+](=O)[O-])o1	19	7	27*	6	4	7
Cc1ccc(NC(=O)N2CCN(c3ccccn3)CC2)cc1	0	.	0	0	-5	.
CCOc1cccc2c1OC1(C)CC2NC(=O)N1Cc1ccccc1 (configuration not stated)	5	-5	-4	-1	6	.
COc1ccc(N(C)C(=O)Nc2ccc3nsnc3c2)cc1	22	9	32*	-2	-4	8
O=C(COC(=O)c1ccc2c(c1Cl)C(=O)c1ccccc1C2=O)NC1CC1	38	1	25*	0	-2	22*
Cc1ccc(-c2nnc(NC3CCCCC3)c3ccccc23)cc1S(=O)(=O)N1CCN(C)CC1	2	.	2	0	-27	.
CCOC(=O)c1ccc[n+](C(C)C(=O)c2ccc(-c3ccccc3)cc2)c1 (configuration not stated)	14	-6	4	0	7	.
Cc1cc(C)n(-c2nc3c(c(=O)[nH]c(=O)n3C)n2Cc2cccc(Br)c2)n1	7	-6	-3	0	24	.
Oc1[nH]c2ccc(Br)cc2c1N=NC(=S)Nc1ccc(F)cc1	.	2	3	.	-17	.
COc1cc2c(C#N)c(N3CCCC3)nc(N)c2c(N)n1	.	-6	26*	.	-7	4
O=C(COc1ncnc2cc([N+](=O)[O-])ccc12)NCCc1ccc(Cl)cc1	1	-5	15*	0	2	9
COc1ccc(NC(=S)Nc2ccc3nsnc3c2)cc1	57*	-2	38*	1	-9	19*
Oc1cccc(/C=N/NC(=S)Nc2cccnc2)c1O	51*	4	18*	.	6	35*
O=C(c1cnn2c(C(F)(F)F)cc(-c3cccs3)nc12)N1CCN(C(c2ccccc2)c2ccccc2)CC1	-4	.	-1	2	-12	.
CCCC(=O)Nc1ccc(C(N)=O)cc1	0	-8	2	0	-4	.
O=Cc1ccc(OCc2cccc(C(F)(F)F)c2)cc1O	5	7	15*	-2	-1	19*
CCOc1ccc(Br)cc1S(=O)(=O)N1CCC(C(N)=O)CC1	1	-19	15*	0	4	7
O=C1NNC(c2ccccc2)=N/C1=C\c1ccccc1Cl	.	-12	17*	.	-13	18*
S=C(Nc1ccc(Cl)cc1)Nc1cccc2cnccc12	33	-4	18*	1	-7	5
NC(=O)c1ccc(Cl)c2ccccc12	.	-17	5	.	-5	.
Cc1csc(NC(=O)c2cnc3ccccn3c2=O)n1	.	-17	.	.	.	.
Brc1cccc(-c2nnco2)c1	17	7	3	2	0	.
COc1ccc(C(=O)Nc2cc(Cl)ccc2OC(=O)c2ccc(OC)cc2)cc1	6	.	3	-3	0	.
Cc1csc2c(=O)sc(NC(=O)c3cccs3)nc12	.	-7	34*	.	-16	28*
Cn1c(SCC(=O)N2CCCc3ccccc32)nnc1-c1c[nH]c2ccccc12	-22	-17	16*	3	3	6
SMILES	G6PDH counter	S1P3 antagonist	p97 ATPase inh	DTT redox prof	Tb hexokinase	p97 confirm
Oc1ccc(NC(=S)N=Nc2c(O)[nH]c3ccc(Br)cc23)cc1	-2	-2	21*	0	-3	21*
COc1ccc(N2C(=O)C3C(c4ccc(OC)cc4O)NC(Cc4ccccc4)(C(=O)O)C3C2=O)cc1 (configuration not stated)	2	3	18*	0	6	7
S=c1[nH]nc(-c2cccnc2)n1/N=C/C=C/c1ccco1	14	2	5	3	-47	.
Cc1cc(C)c(NC(=O)Cn2nnc(C(=O)NCc3ccco3)c2N)c(C)c1	2	4	2	-3	-2	.
CCOc1ccc(Br)cc1S(=O)(=O)N1CC(C)OC(C)C1 (configuration not stated)	2	15	-2	1	1	.
Cc1ccccc1Oc1nc2c(C)cccn2c(=O)c1/C=C(\C#N)C(=O)NC1CCS(=O)(=O)C1 (configuration not stated)	.	0	15*	.	-25	7
O=C(NC1(O)C(=O)c2ccccc2C1=O)c1c(Cl)cccc1Cl	.	1	20*	.	-6	41*

Screening results: PubChem, several laboratories
